The source of these data is PubChem BioAssay (NCI).

Compounds without any hit were thinned out: in the full panel of roughly 83,000, 20% have a hit.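 The endpoint reported here, percent growth, reads 100 for growth as untreated, 0 for no net growth and -100 for all cells dead.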 Values without a mark were called inactive. Active and inactive are the calls of the source. Rule for the calls: active = growth percent below 10; inactive = the rest.

Some test systems named below: NCI-H23 lung; NCI-H226 lung; NCI-H322M lung; HOP-62 NSCLC; NCI-H460 lung; HOP-92 NSCLC; NCI-H522 lung; A549/ATCC NSCLC; 786-0 renal; COLO 205 colon; DU-145 prostate; K-562 leukemia; MALME-3M melanoma; MDA-MB-231 breast; RXF 393 renal; SF-268 CNS; SF-295 CNS; SF-539 CNS; UACC-257 melanoma; M14 melanoma.
Holding throughout (assay): NCI-60 one-dose screen, 48 h (100 = growth as untreated, 0 = no growth, -100 = all killed)
Common to all, as to settings: 10 µM unless noted

In the case of `COC(=O)c1cc(C(=O)C(Br)Br)n2c1ccc1c3ccccc3ccc12`, the growth was 69% in the experiment on NCI-H23 lung; 64.2% in the experiment with NCI-H226 lung; 89.4% in the experiment with NCI-H322M lung; 56.7% in the experiment with HOP-62 NSCLC; 18.4% with NCI-H460 lung; 54.3% in the experiment with HOP-92 NSCLC. The growth was 60.2% with NCI-H522 lung; 40.8% in the experiment on A549/ATCC NSCLC; 64.6% in the experiment with 786-0 renal; 55.3% with COLO 205 colon; 52.2% in the experiment on DU-145 prostate; 52.3% in the experiment with K-562 leukemia. The growth with MALME-3M melanoma was 65.6%; in the experiment on MDA-MB-231 breast it was 67.7%; in the experiment on RXF 393 renal it was 141%; with SF-268 CNS, 68%; in the experiment on SF-295 CNS, 54%; in the experiment with SF-539 CNS it was 54.9%. Also, the growth in the experiment on UACC-257 melanoma was 80.1%; in the experiment on M14 melanoma, 75.1%.

As to `CCOC(=O)c1ccc(NC(=S)NC(=O)c2cccc(NC(=O)c3ccc(C)cc3)c2)cc1`, the growth is 66.8% with NCI-H23 lung; 32.2% with NCI-H226 lung; 74.7% in the experiment with NCI-H322M lung; 40.4% in the experiment with HOP-62 NSCLC; 75.9% in the experiment with NCI-H460 lung; 36.4% with HOP-92 NSCLC. The growth was 50.6% in the experiment with NCI-H522 lung; 48.2% with A549/ATCC NSCLC; 81.2% in the experiment with 786-0 renal; 77.9% with COLO 205 colon; 105% in the experiment with DU-145 prostate; 76.3% with K-562 leukemia. Moreover, the growth is 71.9% in the experiment on MALME-3M melanoma; 39.1% in the experiment on MDA-MB-231 breast; 66.9% with RXF 393 renal; 102% in the experiment on SF-268 CNS; 90.9% in the experiment with SF-295 CNS; 44.9% in the experiment with SF-539 CNS. Further, the figures for the growth with UACC-257 melanoma and in the experiment with M14 melanoma were 78.6% and 80.7%, respectively.

Take `COc1ccc(/C=C/c2nc3ccccc3c(=O)n2CC(=O)Nc2ccccc2)cc1`: the growth with NCI-H23 lung was 42.6%; in the experiment on NCI-H226 lung, -26.4% (active); in the experiment with NCI-H322M lung, 46.8%; in the experiment with HOP-62 NSCLC, 2.16% (active); in the experiment on NCI-H460 lung, 37%; in the experiment with HOP-92 NSCLC, -0.34% (active). The growth with NCI-H522 lung was 89.2%; in the experiment on A549/ATCC NSCLC, 27.5%; in the experiment with 786-0 renal, -42.6% (active); with COLO 205 colon it was 71%; with DU-145 prostate, 78%; in the experiment with K-562 leukemia, 84.5%. Besides, the growth in the experiment with MALME-3M melanoma was 61.1%; with MDA-MB-231 breast, -19.5% (active); with RXF 393 renal it was -54.7% (active); in the experiment with SF-268 CNS, 54.5%; in the experiment on SF-295 CNS, 12.5%; in the experiment with SF-539 CNS, 32.4%. The values for the growth in the experiment with UACC-257 melanoma and in the experiment on M14 melanoma were 93.5% and 46.4%, respectively.
